# About 410 targets per protein were measured; listed, in parts, are those with the strongest signals and a random draw of the rest.
# B1: Als3-2 (Candida albicans) (protein)
# chain: KTITGVFNSFNSLTWSNAATYNYKGPGTPTWNAVLGWSLDGTSASPGDTFTLNMPCVFKFTTSQTSVDLTAHGVKYATCQFQAGEEFMTFSTLTCTVSNTLTPSIKALGTVTLPLAFNVGGTGSSVDLEDSKCFTAGTNTVTFNDGGKKISINVDFERSNVDPKGYLTD
# How the values were obtained:
# Assay in all cases: glycan array binding signal (z-score within array); higher = stronger binding
# Conditions in all cases: glycan notation: IUPAC condensed, linker removed
# [1] = target: Man(a1-2)Man(a1-3)[Man(a1-2)Man(a1-6)]Man(a1-6)[Man(a1-2)Man(a1-2)Man(a1-3)]Man
# How it was run: (§1)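 Glycan array data were curated from 3228 arrays in the Consortium for Functional Glycomics database and kept only where the protein sequence was available. Glycan names were converted to IUPAC-condensed notation, and columns mapping to the same glycan were averaged. The binding signal is a within-array Z-score, averaged across arrays of the same protein sequence at different concentrations or buffers and across linkers. Negative Z-scores can be read as non-binding.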
# [2] = target: Neu5Ac(a2-3)Gal(b1-3)GalNAc(b1-3)Gal(a1-4)Gal(b1-4)Glc
# How it was run: as §1
# [3] = target: Neu5Ac(a2-3)Gal(b1-3)GlcNAc(b1-6)GalNAc
# How it was run: as §1
# [4] = target: Neu5Ac(a2-3)Gal(b1-3)[Fuc(a1-4)]GlcNAc(b1-3)Gal(b1-3)[Fuc(a1-4)]GlcNAc
# How it was run: as §1
# [5] = target: Neu5Ac(a2-3)Gal(b1-4)GlcNAc(b1-2)Man(a1-3)[Neu5Ac(a2-6)Gal(b1-4)GlcNAc(b1-2)Man(a1-6)]Man(b1-4)GlcNAc(b1-4)GlcNAc
# How it was run: as §1
# [6] = target: Neu5Ac(a2-3)Gal(b1-4)GlcNAc(b1-2)[Neu5Ac(a2-3)Gal(b1-4)GlcNAc(b1-4)]Man(a1-3)[GlcNAc(b1-4)][Neu5Ac(a2-3)Gal(b1-4)GlcNAc(b1-2)[Neu5Ac(a2-3)Gal(b1-4)GlcNAc(b1-6)]Man(a1-6)]Man(b1-4)GlcNAc(b1-4)GlcNAc
# How it was run: as §1
# [7] = target: Neu5Ac(a2-3)Gal(b1-4)GlcNAc(b1-3)Gal(b1-4)GlcNAc(b1-3)[Neu5Ac(a2-3)Gal(b1-4)GlcNAc(b1-3)Gal(b1-4)GlcNAc(b1-6)]GalNAc
# How it was run: as §1
# [8] = target: Neu5Ac(a2-3)Gal(b1-4)[Fuc(a1-3)]GlcNAc(b1-2)Man
# How it was run: as §1
# [9] = target: Neu5Ac(a2-3)[GalNAc(b1-4)]Gal(b1-4)GlcNAc
# How it was run: as §1
# [10] = target: Neu5Ac(a2-6)Gal(b1-4)GlcNAc(b1-3)Gal(b1-4)[Fuc(a1-3)]GlcNAc(b1-3)Gal(b1-4)[Fuc(a1-3)]GlcNAc
# How it was run: as §1
# [11] = target: Neu5Ac(a2-8)Neu5Ac(a2-8)Neu5Ac
# How it was run: as §1
# Neu5Gc(a2-3)Gal(b1-4)Glc = target: Neu5Gc(a2-3)Gal(b1-4)Glc
# How it was run: as §1
# [12] = target: Neu5Gc(a2-3)Gal(b1-4)[Fuc(a1-3)]GlcNAc
# How it was run: as §1
# [13] = target: Neu5Gc(a2-8)Neu5Gc(a2-6)Gal(b1-4)GlcNAc
# How it was run: as §1
binder,measurement,setting,value
B1,glycan array binding signal (z-score),[1],-0.73
same,glycan array binding signal (z-score),[2],-0.583
same,glycan array binding signal (z-score),[3],1.45
same,glycan array binding signal (z-score),[4],-0.524
same,glycan array binding signal (z-score),[5],-0.401
same,glycan array binding signal (z-score),[6],3.2
same,glycan array binding signal (z-score),[7],6.15
same,glycan array binding signal (z-score),[8],0.73
same,glycan array binding signal (z-score),[9],-0.449
same,glycan array binding signal (z-score),[10],-0.584
same,glycan array binding signal (z-score),[11],-0.398
same,glycan array binding signal (z-score),Neu5Gc(a2-3)Gal(b1-4)Glc,0.047
same,glycan array binding signal (z-score),[12],-0.059
same,glycan array binding signal (z-score),[13],-0.628
